High-throughput results deposited in PubChem BioAssay by The Scripps Research Institute Molecular Screening Center.
TEAD-YAP inh – TEAD-YAP interaction inhibition, primary screen, TEAD-YAP interaction inhibitor project, luminescence, HEK-TIYL cells | TEAD-Gal4/YAP UAS-luciferase luminescence | inhibition, % at 9.12 µM | actives 1.4% (n = 640,000) | AID 1259422, 2018; in the data active = inhibition above about 32%;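 note: 0% = median of test compound wells and 100% = reference inhibitor wells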
FBW7 act – FBW7 E3 ligase activators, primary screen, biochemical, AlphaScreen, human. actives 0.13% (n = 650,000). AID 1259310, 2017. normalized activity (activation), % at 26.1 µM. AlphaScreen FBW7–phospho-cyclin E peptide binding, activator screen. F-box/WD repeat-containing protein 7 (Homo sapiens), Q969H0; in the data active = normalized activity above about 1.9%;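 note: purified mutant Fbw7 with reduced substrate affinity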
Target sequence (Q969H0 whole entry, looked up): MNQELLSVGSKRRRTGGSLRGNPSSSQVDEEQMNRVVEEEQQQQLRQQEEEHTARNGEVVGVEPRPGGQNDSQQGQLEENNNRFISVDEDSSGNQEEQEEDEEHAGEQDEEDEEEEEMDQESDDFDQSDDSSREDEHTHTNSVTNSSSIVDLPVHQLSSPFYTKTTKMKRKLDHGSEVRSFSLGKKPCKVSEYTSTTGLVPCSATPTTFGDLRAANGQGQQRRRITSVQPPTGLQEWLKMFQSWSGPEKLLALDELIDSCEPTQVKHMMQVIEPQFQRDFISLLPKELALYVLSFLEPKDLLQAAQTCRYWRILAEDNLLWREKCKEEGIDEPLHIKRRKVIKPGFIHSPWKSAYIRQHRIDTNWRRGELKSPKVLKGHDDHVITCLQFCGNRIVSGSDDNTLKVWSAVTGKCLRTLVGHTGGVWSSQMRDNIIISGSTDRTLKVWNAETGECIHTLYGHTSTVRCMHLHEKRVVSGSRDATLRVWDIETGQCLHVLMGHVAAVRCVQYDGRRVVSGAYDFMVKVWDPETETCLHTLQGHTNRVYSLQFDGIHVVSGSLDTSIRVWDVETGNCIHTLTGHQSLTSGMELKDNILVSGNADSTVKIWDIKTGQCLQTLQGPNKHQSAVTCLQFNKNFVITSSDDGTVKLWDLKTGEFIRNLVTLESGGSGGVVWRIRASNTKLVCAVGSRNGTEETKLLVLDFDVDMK
GPR151 ag – activators of human GPR151, primary screen, cell-based, PathHunter beta-arrestin, luminescence. activation, % at 11.2 µM. PathHunter beta-arrestin GPR151 cells. G-protein coupled receptor 151 (Homo sapiens), Q8TDV0. actives 1% (n = 650,000); in the data active = activation above about 4.9%;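 note: 0% = median of compound wells and 100% = cells with positive control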
MITF primary – MITF inhibitors, primary screen, biochemical, AlphaScreen, human; AlphaScreen MITF homodimerization, bead proximity signal; inhibition, % at 2.6 µM; actives 0.91% (n = 650,000); in the data active = inhibition above about 50%;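 note: 0% = vehicle wells with protein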
* marks the source's active call; other numbers are inactive results. Hits are enriched below; roughly 3.4% of the tested compounds scored in any of these assays.

SMILES	TEAD-YAP inh	FBW7 act	GPR151 ag	MITF primary
COc1ccc(C2CC(c3c(-c4ccccc4)c4cc(Br)ccc4[nH]c3=O)=NN2C(C)=O)cc1 (stereo not drawn)	15.5	-0.2	1.6	1.8
CC(C)(C)OC(=O)NC(Cc1ccc(OCc2ccccc2)cc1)C(=O)NCC(N)=O (stereo not drawn)	-3.4	-0.1	0.0	-10.3
COc1ccc(-n2nc(C(=O)NCC(=O)Nc3cc(OC)c(OC)c(OC)c3)c3ccccc3c2=O)cc1OC	49.0*	0.3	0.5	5.1
COc1cc(OC)cc(C(=O)N2CCN(Cc3ccc(C)cc3)CC2)c1	0.5	-0.2	0.2	46.9
CCCCOc1ccccc1/C=C1/SC(N2CCOCC2)=NC1=O	41.3*	-0.3	-0.9	-3.6
CN(C)c1cccc(Nc2nc(NCc3cccc(C(F)(F)F)c3)c3[nH]cnc3n2)c1	-4.5	-0.2	-0.1	-1.9
CCCCOC(=O)CSC1=C(C#N)C(c2cccc(Cl)c2)CC(=O)N1 (stereo not drawn)	45.1*	-0.1	-0.4	11.3
CN1C(=O)/C(=C/c2cc(Br)ccc2O)NC1=S	80.0*	0.1	1.2	-28.4
O=C1NC(=Nc2ccc(O)cc2)S/C1=C\c1cccc(O)c1	56.9*	-0.3	0.6	7.0
COc1cc([N+](=O)[O-])ccc1-c1ccc(C=C(C#N)C#N)o1	3.2	0.6	-1.0	7.8
CCCCCCOc1ccc(/C=C(\C#N)C(=O)NCC2CCCO2)cc1OC (stereo not drawn)	-2.2	2.0*	-0.6	8.8
CCOC(=O)c1cccc(NC(=O)COc2ccccc2Cl)c1	6.2	0.1	0.0	-9.1
CC(C)(C)C(=O)COC(=O)C1CCN(S(=O)(=O)c2cccs2)CC1	6.3	0.1	-2.5	-50.0
N#Cc1cc(Nc2ccccc2Cl)c([N+](=O)[O-])cc1C#N	74.2*	0.0	-1.2	4.2
COc1cc(SC)ccc1C(=O)Nc1nc2c(s1)CCCC2	98.3*	0.4	-7.4	5.2
Cc1cnc(Nc2ccncc2)nc1Nc1ccc(N2CCOCC2)cc1	39.6*	-0.3	-1.1	-3.6
CC1=C(C(=O)OC2CCCC2)C(c2coc3ccc(C)cc3c2=O)C2=C(CC(C)(C)CC2=O)N1 (stereo not drawn)	6.0	-0.2	-0.2	0.6
CCOC(=O)c1ccccc1N1C(=O)CC(Sc2ccccc2C(=O)O)C1=O (stereo not drawn)	1.6	-0.2	0.0	19.9
COc1ccc(/C=C(/NC(=O)c2ccc(C)cc2)C(=O)N2CCCCC2)cc1OC	0.0	0.3	0.0	5.5
Cc1ccc(C(C)C)c(OCC(=O)NCCc2nc3ccccc3[nH]2)c1	4.2	-0.1	-2.2	-4.6
Cc1ccc(N(CCC(N)=O)C(=O)CCl)cc1	76.0*	-0.4	-0.1	-1.2
CC1=C(C(=O)OCC(C)C)C(c2ccccc2F)C2=C(CC(c3cccs3)CC2=O)N1 (stereo not drawn)	32.5*	0.2	-2.1	4.5
CCOC(=O)C1=C(C)NC(SCC(N)=O)=C(C#N)C1c1cccs1 (stereo not drawn)	5.2	-0.1	0.0	4.6
CC1CCCN(S(=O)(=O)c2ccc(NC(=O)/C=C/c3ccco3)cc2)C1 (stereo not drawn)	41.2*	0.0	-1.5	-6.0
COc1ccc(Cl)cc1NC(=O)CC1Sc2ccccc2NC1=O (stereo not drawn)	4.7	0.6	0.1	22.8
SMILES	TEAD-YAP inh	FBW7 act	GPR151 ag	MITF primary
COc1cc(Nc2nc(NC3CC3)c3ncn(Cc4ccc(C(F)(F)F)cc4)c3n2)cc(OC)c1OC	46.8*	0.3	-0.9	20.6
CC(=O)N1CC(C)Sc2cc(S(=O)(=O)N3CCCCC3)ccc21 (stereo not drawn)	5.3	0.0	1.6	5.4
CSc1cnn(-c2ccccc2)c(=O)c1SC	5.2	1.9*	0.9	7.2
COc1cc(NC(=O)c2cccc(-n3cc(NS(=O)(=O)Cc4ccccc4)cn3)c2)cc(OC)c1OC	39.4*	-0.1	-1.0	8.7
CCCCOc1ccccc1NC(=O)C(F)(OC)C(F)(F)F (stereo not drawn)	36.2*	0.9	-0.2	13.7
Cc1ccc2nc(-c3ccc(NC(=O)/C=C\C(=O)O)cc3)sc2c1	34.9*	0.1	0.1	-1.4
CCCNc1cc(N2CCOCC2)ncn1	0.6	0.1	1.0	12.3
CCN1CCN(C(c2cccnc2)c2ccc3cccnc3c2O)CC1 (stereo not drawn)	14.6	-0.2	-0.7	68.0*
CCCOC(=O)Nc1cccc(C(=O)O)c1	-66.2	1.7	-10.7	8.8
COc1cc(/C=C2/SC(=Nc3ccccc3)NC2=O)ccc1O	0.1	0.1	-0.4	0.8
O=C1c2ccccc2C(=O)C12OC(c1ccc(Br)cc1)C1(C(=O)c3ccccc3C1=O)C2c1ccc(F)cc1 (stereo not drawn)	-5.3	0.0	0.5	63.3*
O=S(=O)(Nc1n[nH]c(C(F)(F)F)n1)c1cc(Cl)ccc1Cl	5.2	0.2	-1.4	-13.7
Cc1ccc(-n2nc3ccc(NC(=O)COc4ccccc4)cc3n2)cc1Cl	4.7	5.2*	1.7	-0.7
CCOC(=O)C1=C(C)NC2=C(C(=O)CC(c3ccccc3)C2)C1c1ccsc1 (stereo not drawn)	43.8*	-0.1	-0.6	-4.2
COc1cc(-c2cnc3c(NCc4cccnc4)nccn23)cc(OC)c1OC	39.3*	-0.1	0.3	-9.2
O=C(c1ccc2c(c1)C(=O)N(c1ccccn1)C2=O)N1CCN(c2ccccc2Cl)CC1	-6.9	0.5	-0.7	15.1
Cc1ccc(/C=C(\C#N)C(=O)Nc2cccc(Cl)c2Cl)o1	-1.9	0.0	-0.4	7.8
Cc1ccc(S(=O)(=O)NCCCN2CCOC(c3ccccc3)C2)cc1C (stereo not drawn)	-1.1	-0.4	1.9	-4.0
C/C(=C\C(=O)c1ccc(Cl)cc1)Nc1ccccc1O	12.3	-0.1	-0.4	3.0
COc1ccc([C@@H](C)NC(=O)CCC2(Cc3ccc(C)cc3)CCC(=O)N2)cc1 (stereo partly drawn)	9.3	-0.1	0.5	-0.3
CCNC(=O)c1cc2c(=O)n3cccc(C)c3nc2n(Cc2ccco2)c1=N	57.6*	0.0	-1.5	31.1
O=C(N/N=C/c1ccc(O)c2ncccc12)c1ccco1	-33.2	-0.3	1.1	104.0*
CCOC(=O)c1cnc2c(C)c(C)ccc2c1NCc1ccco1	-9.7	0.0	3.4	5.6
O=C(N/N=C/c1c(O)ccc2ccccc12)c1ccc(=O)[nH]n1	86.2*	-0.8	0.2	67.8*
COc1ccc(C(=O)O/N=C(\N)c2ccccn2)c(OC)c1	40.8*	-0.1	-7.5	-3.0
SMILES	TEAD-YAP inh	FBW7 act	GPR151 ag	MITF primary
O=C(Nc1ccc(Br)cc1)c1cnn2ccccc12	32.3*	0.2	-2.6	5.7
NCCCC[C@@H]1NC(=O)[C@@H]2C[C@H](NCc3sc4ccccc4c3Cl)CN2C1=O	33.5*	0.0	-0.6	5.2
COc1ccc(/C=C(/NC(=O)c2ccc(OCC(C)C)cc2)C(=O)NCCCO)cc1	0.3	0.9	-0.8	1.5
O=C1C(C=Nc2ccccc2O)=C(O)c2ccccc21	48.9*	-0.3	-8.1	1.0
CN(C)C(=O)c1cc(CNCc2cccc(Cl)c2)cc(NC(=O)c2ccccn2)c1	-4.4	-0.2	0.8	-13.6
COc1cccc(NC(=O)CSc2ccc3nnc(-c4cccs4)n3n2)c1	-4.6	0.0	1.7	-12.8
COc1cccc(CN2CCC(N3CCCC3)CC2)c1OC	3.2	-0.2	2.3	20.0
O=C(c1ccccc1F)N1CCN(Cc2ccc(Br)cc2)CC1	18.8	-0.2	-1.5	49.6
